Data reported in PubChem BioAssay.
Calls of active or inactive are those of the source.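 How the source made its calls, unless noted: active means percent response above 42, roughly 3 SD of non-fluorescent test compounds; inactive means the rest.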

Tests used:
[1] = inhibitors of CD8+ T cell-vesicle binding, pilot screen, LFA-1/ICAM-1 modulator project, MLPCN validation set, flow cytometry (AID 2523;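 active means response below a set limit, under 55% cells CD8-positive and vesicle-bound, and CD8 cells' 90th-percentile brightness under 279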;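 on vesicle binding response: mean PE anti-B7-1 fluorescence of CD8+ cells relative to row control; 100% = QL9-loaded vesicles with DMSO vehicle in the same plate row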); details: 2C mouse CD8+ T cells, at 7 µM, stronger effect = lower value; double positive events: measured here: CD8+/vesicle+ event percentage
[2] = biological target: Integrin beta-1 (Homo sapiens) + Integrin alpha-4 (Homo sapiens) (UniProt P13612+P05556); experiment: inhibition of HUTS-21 binding to VLA-4, pilot screen, VLA-4 allosteric modulator project, U937 cells, HUTS-21 mAb, flow cytometry, validation set (AID 2674;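 active means inhibition above 50%, about 3 SD of the validation set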;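 further: antibody binding induced by the VLA-4 ligand LDV present at three times its Kd; 0% = LDV ligand with antibody and no compound and 100% = antibody without LDV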); details: HUTS-21 LIBS mAb binding, at 6.7 µM, stronger effect = higher value, binding induced by LDV ligand
Chain of Integrin beta-1 (Homo sapiens) + Integrin alpha-4 (Homo sapiens) (P05556 whole entry, looked up): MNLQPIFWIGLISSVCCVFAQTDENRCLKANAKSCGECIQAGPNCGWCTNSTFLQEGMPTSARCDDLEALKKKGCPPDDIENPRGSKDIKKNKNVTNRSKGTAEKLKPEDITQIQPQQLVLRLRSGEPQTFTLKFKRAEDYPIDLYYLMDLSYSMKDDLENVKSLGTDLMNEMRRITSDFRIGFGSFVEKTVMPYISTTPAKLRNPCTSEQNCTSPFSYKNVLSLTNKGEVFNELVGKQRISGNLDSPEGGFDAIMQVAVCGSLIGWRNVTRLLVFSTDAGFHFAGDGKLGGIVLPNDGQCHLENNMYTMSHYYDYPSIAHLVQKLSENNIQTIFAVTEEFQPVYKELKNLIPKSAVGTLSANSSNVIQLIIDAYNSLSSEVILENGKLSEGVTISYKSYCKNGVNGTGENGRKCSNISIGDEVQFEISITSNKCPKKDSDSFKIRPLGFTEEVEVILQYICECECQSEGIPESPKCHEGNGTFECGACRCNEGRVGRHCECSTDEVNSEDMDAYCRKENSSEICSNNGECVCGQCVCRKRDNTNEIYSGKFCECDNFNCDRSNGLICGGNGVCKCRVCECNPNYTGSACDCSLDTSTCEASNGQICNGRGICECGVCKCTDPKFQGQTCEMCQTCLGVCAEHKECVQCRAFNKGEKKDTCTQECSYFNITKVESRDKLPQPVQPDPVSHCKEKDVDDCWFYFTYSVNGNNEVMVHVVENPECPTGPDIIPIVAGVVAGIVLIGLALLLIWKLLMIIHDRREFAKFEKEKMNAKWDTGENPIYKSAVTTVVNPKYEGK
Chain of Integrin beta-1 (Homo sapiens) + Integrin alpha-4 (Homo sapiens) (P13612 whole entry, looked up): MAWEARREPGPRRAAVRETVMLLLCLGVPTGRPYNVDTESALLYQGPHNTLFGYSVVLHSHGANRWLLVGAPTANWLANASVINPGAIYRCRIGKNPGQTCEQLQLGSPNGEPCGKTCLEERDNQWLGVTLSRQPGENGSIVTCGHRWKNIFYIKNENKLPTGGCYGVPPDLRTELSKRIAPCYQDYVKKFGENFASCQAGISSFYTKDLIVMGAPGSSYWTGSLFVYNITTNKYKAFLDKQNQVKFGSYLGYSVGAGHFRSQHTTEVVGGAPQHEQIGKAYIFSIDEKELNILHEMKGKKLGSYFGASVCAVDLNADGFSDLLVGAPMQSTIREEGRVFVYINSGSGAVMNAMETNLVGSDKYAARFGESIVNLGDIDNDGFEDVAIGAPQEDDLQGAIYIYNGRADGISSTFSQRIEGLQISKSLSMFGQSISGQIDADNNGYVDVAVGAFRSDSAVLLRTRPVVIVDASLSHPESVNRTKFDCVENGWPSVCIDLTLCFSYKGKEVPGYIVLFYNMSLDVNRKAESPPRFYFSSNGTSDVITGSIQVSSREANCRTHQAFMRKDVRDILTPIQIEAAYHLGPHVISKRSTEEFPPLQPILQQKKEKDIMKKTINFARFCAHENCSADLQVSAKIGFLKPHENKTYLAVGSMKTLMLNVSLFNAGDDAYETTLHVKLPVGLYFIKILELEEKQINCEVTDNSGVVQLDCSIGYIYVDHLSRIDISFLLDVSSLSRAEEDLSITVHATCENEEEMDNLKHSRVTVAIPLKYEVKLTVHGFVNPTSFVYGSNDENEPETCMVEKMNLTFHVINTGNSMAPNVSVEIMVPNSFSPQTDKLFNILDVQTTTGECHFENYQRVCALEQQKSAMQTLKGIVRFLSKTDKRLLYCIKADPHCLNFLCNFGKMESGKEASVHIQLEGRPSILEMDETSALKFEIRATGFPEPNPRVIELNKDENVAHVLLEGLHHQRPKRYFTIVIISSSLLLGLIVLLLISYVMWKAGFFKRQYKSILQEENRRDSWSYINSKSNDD

[3] = superoxide lowering in aged yeast cells, pilot screen, validation compound set (AID 2706;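 active means superoxide response below 65% of plate, a cut near 3 SD across the whole screen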;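 further: yeast exposed to compound for one week at 30 degrees C before staining; 100% = mean of all compound wells on the same plate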); details: S. cerevisiae aging, superoxide DHE fluorescence; at 10 µM, stronger effect = lower value
[4] = biological target: Beta-adrenergic receptor kinase 1 (Homo sapiens) (UniProt P25098); experiment: GRK2 binders displacing RNA aptamer, biochemical, validation, human GRK2, bead flow cytometry (AID 488806;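 active means aptamer binding inhibition above 30%, about 3 SD of noise from non-fluorescent compounds; inactive means inhibition at or below 30%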); details: bead-bound GRK2, FAM-aptamer displacement, at 10 µM, stronger effect = higher value
Chain of Beta-adrenergic receptor kinase 1 (Homo sapiens) (P25098 whole entry, looked up): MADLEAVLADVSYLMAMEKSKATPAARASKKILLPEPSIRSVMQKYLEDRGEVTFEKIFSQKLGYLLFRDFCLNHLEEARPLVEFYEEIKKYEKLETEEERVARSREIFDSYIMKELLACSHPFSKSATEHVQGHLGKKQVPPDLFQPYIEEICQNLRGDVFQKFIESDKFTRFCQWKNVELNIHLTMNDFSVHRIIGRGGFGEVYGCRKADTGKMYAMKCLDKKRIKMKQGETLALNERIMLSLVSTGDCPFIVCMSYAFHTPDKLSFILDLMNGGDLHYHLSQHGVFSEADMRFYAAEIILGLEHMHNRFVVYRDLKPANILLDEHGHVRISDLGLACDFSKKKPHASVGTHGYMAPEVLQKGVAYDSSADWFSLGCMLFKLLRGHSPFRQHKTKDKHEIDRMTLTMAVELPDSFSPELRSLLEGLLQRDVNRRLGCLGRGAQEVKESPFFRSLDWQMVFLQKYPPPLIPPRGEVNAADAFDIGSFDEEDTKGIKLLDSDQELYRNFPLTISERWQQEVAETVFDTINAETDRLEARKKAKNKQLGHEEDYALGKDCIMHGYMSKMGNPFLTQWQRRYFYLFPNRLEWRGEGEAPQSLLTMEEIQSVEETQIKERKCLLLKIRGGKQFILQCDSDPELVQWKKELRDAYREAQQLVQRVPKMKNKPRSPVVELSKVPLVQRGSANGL

[5] = biological target: Beta-2 adrenergic receptor (Homo sapiens) (UniProt P07550); experiment: beta2AR agonists driving receptor internalization, pilot screen, cell-based, FAP fluorogen, flow cytometry, validation set (AID 504459); details: Am2.2-beta2AR cells, FAP surface receptor flow cytometry; at 10 µM; stronger effect = higher value;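 further: agonist-driven loss of surface beta2AR via internalization measured by FAP dye flow cytometry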
Chain of Beta-2 adrenergic receptor (Homo sapiens) (P07550 whole entry, looked up): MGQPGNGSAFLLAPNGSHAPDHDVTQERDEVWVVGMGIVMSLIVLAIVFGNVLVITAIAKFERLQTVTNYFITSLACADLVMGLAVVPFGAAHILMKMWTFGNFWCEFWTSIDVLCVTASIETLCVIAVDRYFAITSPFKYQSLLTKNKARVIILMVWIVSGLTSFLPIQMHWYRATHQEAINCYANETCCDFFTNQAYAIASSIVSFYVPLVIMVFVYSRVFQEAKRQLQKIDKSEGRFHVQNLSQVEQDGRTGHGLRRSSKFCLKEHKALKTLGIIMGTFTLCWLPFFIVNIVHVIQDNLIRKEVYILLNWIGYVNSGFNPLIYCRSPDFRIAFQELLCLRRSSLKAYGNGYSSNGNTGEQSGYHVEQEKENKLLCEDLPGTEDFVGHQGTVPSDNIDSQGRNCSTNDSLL

[6] = biological target: AP-2 complex subunit beta (Homo sapiens) (UniProt P63010); experiment: inhibitors of arrestin peptide binding to AP2, pilot screen, biochemical, validation set, GST-AP2 beads, flow cytometry (AID 504541;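 active means inhibition above 54%, about 3 SD of non-fluorescent compounds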;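 further: AP2 carries R879A mutation and is captured from E. coli lysate; bead-bound FITC arrestin peptide fluorescence measuring arrestin peptide binding to AP2; 0% = DMSO wells and 100% = excess unlabeled arrestin peptide control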); details: FITC arrestin peptide, at 10 µM, stronger effect = higher value, AP2 beta2 appendage fragment, R879A mutant
Chain of AP-2 complex subunit beta (Homo sapiens) (P63010 whole entry, looked up, the tested form may be a part, one chain of several): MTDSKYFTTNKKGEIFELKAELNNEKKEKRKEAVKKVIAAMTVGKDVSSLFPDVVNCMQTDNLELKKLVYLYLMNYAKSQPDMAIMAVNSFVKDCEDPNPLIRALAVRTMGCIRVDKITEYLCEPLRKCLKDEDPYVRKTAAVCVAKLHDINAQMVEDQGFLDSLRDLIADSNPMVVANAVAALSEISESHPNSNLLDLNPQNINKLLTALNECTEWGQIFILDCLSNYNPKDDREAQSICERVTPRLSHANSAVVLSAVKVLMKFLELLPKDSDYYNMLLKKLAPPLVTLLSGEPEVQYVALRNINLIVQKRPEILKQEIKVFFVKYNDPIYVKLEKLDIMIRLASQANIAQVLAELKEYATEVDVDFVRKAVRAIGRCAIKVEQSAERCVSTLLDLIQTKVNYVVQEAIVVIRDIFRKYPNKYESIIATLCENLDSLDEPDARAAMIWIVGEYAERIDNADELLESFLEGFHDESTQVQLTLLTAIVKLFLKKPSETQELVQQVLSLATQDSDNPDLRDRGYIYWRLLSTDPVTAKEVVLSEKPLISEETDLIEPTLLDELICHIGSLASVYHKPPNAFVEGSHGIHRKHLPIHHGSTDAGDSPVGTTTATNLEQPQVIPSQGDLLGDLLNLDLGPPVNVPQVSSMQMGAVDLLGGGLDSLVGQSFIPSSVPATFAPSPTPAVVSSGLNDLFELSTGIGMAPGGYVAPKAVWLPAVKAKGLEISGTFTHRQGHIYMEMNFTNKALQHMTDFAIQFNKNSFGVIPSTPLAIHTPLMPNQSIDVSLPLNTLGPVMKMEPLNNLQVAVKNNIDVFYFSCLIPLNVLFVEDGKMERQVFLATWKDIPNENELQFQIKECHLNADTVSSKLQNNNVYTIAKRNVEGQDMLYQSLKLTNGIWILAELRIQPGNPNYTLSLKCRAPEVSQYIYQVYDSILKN

[7] = yeast V-ATPase proton transport modulators, S. cerevisiae, pHLuorin, HTS validation (AID 504600; in the data active means response above about 15%;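 further: plate controls were DMSO for no effect and reference compound for full effect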); details: S. cerevisiae pHLuorin cytosolic pH, at 10 µM, stronger effect = higher value
[8] = test system: anti-desmoglein-3 scFv antibody binding to human DSG3; experiment: inhibitors of anti-DSG3 scFv binding to DSG3, pilot screen, biochemical, validation compound set, bead-based, flow cytometry (AID 588368;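 active means binding below the plate cutoff, the plate median minus 3 SD, with a reading above zero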;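 further: signal is the median channel fluorescence of bead-bound GFP antibody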); details: Protein G beads, DSG3-Fc, scFv-GFP binding, at 10 µM, stronger effect = lower value
[9] = inhibitors of fungal efflux pumps CDR1, CDR2, MDR1, pilot screen, validation compound set, multiplex, phenotypic (AID 588506;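 active means efflux inhibition above 0.42, the validation set average plus 4 SD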;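 further: Nile Red retained in cells so higher fluorescence means more efflux inhibition; 0 = negative control wells and 1 = enniatin B 25 µM full block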); details: S. cerevisiae pump-expressing triplex, Nile Red efflux flow cytometry; at 10 µM; stronger effect = higher value; the pumps come from Candida albicans
[10] = biological target: ATP-binding cassette sub-family B member 6 (Homo sapiens) (UniProt Q9NP58); experiment: ABCB6 transporter inhibitors, pilot screen, K562-ABCB6 cells, flow cytometry, validation set (AID 588550;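 active means inhibition above the screen-wide mean plus 3 SD, about 51%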;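 further: 0% = DMSO wells and 100% = benzethonium chloride 70 µM positive control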); details: K562-ABCB6 porphyrin accumulation, 1 h, at 10 µM, stronger effect = higher value
Chain of ATP-binding cassette sub-family B member 6 (Homo sapiens) (Q9NP58 whole entry, looked up): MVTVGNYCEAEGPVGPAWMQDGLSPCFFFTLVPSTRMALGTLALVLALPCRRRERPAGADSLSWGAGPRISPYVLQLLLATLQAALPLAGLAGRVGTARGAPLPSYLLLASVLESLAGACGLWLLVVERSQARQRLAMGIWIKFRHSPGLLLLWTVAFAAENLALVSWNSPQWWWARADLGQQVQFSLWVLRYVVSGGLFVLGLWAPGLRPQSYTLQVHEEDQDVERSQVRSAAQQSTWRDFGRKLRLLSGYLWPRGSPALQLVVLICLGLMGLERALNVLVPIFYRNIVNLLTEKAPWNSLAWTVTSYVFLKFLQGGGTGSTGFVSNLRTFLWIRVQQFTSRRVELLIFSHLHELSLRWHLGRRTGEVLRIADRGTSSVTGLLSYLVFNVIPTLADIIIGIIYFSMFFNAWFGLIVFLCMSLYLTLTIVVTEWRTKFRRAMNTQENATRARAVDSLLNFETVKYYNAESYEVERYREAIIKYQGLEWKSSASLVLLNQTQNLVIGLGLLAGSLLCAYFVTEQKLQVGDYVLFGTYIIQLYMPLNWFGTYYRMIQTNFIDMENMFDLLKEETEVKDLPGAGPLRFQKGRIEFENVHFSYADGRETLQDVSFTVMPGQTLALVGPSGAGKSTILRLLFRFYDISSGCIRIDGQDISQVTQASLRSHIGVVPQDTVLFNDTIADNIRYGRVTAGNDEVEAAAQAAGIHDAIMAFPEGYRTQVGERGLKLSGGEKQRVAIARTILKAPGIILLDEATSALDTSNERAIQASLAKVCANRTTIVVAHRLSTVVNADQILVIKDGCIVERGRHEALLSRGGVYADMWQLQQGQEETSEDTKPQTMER

[11] = promoters of myeloid differentiation in arrested cells, primary screen, cell-based, GFP/MAC1 double positive, flow cytometry, validation set (AID 588685;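 active means differentiation response of at least 50%, scaled between solvent and reference control, from cells with both markers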;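 further: compound exposure lasts four days before antibody staining and flow analysis; 0% = DMSO wells and 100% = 5 µM fulvestrant positive control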); details: ER-HoxA9 marrow cells, stronger effect = higher value, normalized: vehicle 0, fulvestrant 100

## COc1ccc(CCNC(=O)c2c(O)c3c([nH]c2=O)CCCC3)cc1
[1]
  double positive events: 62.2%
  vesicle binding response: 180% (inactive)
[2]
  inhibition: 3.14% (inactive)
[3]
  superoxide response (% of plate): 124% (inactive)
[4]
  aptamer binding inhibition: -6% (inactive)
[5]
  response: -28.9% (inactive)
[6]
  inhibition: -16.3% (inactive)
[7]
  response: 9.51% (inactive)
[8]
  binding (% of control): 30.9% (active)
[9]
  efflux inhibition (fraction of control): 0 (inactive)
[10]
  inhibition: 1% (inactive)
[11]
  differentiation response: -0.06% (inactive)

## COc1ccc(CCn2c(C)cc3c(c2=O)C(c2ccncc2)C(C#N)=C(N)O3)cc1OC (stereo unspecified)
[1]
  double positive events: 59.3%
  vesicle binding response: 179% (inactive)
[2]
  inhibition: -1.79% (inactive)
[3]
  superoxide response (% of plate): 102% (inactive)
[4]
  aptamer binding inhibition: 6% (inactive)
[5]
  response: 10.6% (inactive)
[6]
  inhibition: -6.51% (inactive)
[7]
  response: 0.22% (inactive)
[8]
  binding (% of control): 101% (inactive)
[9]
  efflux inhibition (fraction of control): -0.13 (inactive)
[10]
  inhibition: 6% (inactive)
[11]
  differentiation response: 12% (inactive)

## CN(C)c1cc(NC(=O)CN2CCOCC2)c2ccccc2n1
[1]
  double positive events: 64.4%
  vesicle binding response: 183% (inactive)
[2]
  inhibition: -9.06% (inactive)
[3]
  superoxide response (% of plate): 96.2% (inactive)
[4]
  aptamer binding inhibition: -2% (inactive)
[5]
  response: 2.53% (inactive)
[6]
  inhibition: -0.56% (inactive)
[7]
  response: -1.23% (inactive)
[8]
  binding (% of control): 109% (inactive)
[9]
  efflux inhibition (fraction of control): -0.17 (inactive)
[10]
  inhibition: 15% (inactive)
[11]
  differentiation response: -3.28% (inactive)

## O=C(CCCC(=O)OCC1CCCO1)OCC1CCCO1 (stereo unspecified)
[1]
  double positive events: 65.5%
  vesicle binding response: 131% (inactive)
[2]
  inhibition: 4.52% (inactive)
[3]
  superoxide response (% of plate): 93.2% (inactive)
[4]
  aptamer binding inhibition: -3% (inactive)
[5]
  response: 2.91% (inactive)
[6]
  inhibition: -6.03% (inactive)
[7]
  response: 2.81% (inactive)
[8]
  binding (% of control): 99.4% (inactive)
[9]
  efflux inhibition (fraction of control): -0.02 (inactive)
[10]
  inhibition: 15% (inactive)
[11]
  differentiation response: 2.46% (inactive)

## COC(=O)c1cc(OC)c(OC)cc1NC(=O)Nc1ccc(OC)cc1OC
[1]
  double positive events: 58.5%
  vesicle binding response: 105% (inactive)
[2]
  inhibition: -14.5% (inactive)
[3]
  superoxide response (% of plate): 82% (inactive)
[4]
  aptamer binding inhibition: 0% (inactive)
[5]
  response: 5.38% (inactive)
[6]
  inhibition: 11.9% (inactive)
[7]
  response: -1.21% (inactive)
[8]
  binding (% of control): 100% (inactive)
[9]
  efflux inhibition (fraction of control): -0.205 (inactive)
[10]
  inhibition: 7% (inactive)
[11]
  differentiation response: 13% (inactive)

## COc1cc(OC)c(C(=O)CCCN2CCCC2)c(OC)c1
[1]
  double positive events: 65.4%
  vesicle binding response: 214% (inactive)
[2]
  inhibition: -3.24% (inactive)
[3]
  superoxide response (% of plate): 97.6% (inactive)
[4]
  aptamer binding inhibition: 4% (inactive)
[5]
  response: -11.1% (inactive)
[6]
  inhibition: 1.36% (inactive)
[7]
  response: 1.8% (inactive)
[8]
  binding (% of control): 109% (inactive)
[9]
  efflux inhibition (fraction of control): 0.19 (inactive)
[10]
  inhibition: 10% (inactive)
[11]
  differentiation response: -8.19% (inactive)

## CCC(=O)Oc1ccc(/C(CC)=C(\CC)c2ccc(OC(=O)CC)cc2)cc1
[1]
  double positive events: 67.2%
  vesicle binding response: 174% (inactive)
[2]
  inhibition: 19.1% (inactive)
[3]
  superoxide response (% of plate): 94.7% (inactive)
[4]
  aptamer binding inhibition: 3% (inactive)
[5]
  response: -5.73% (inactive)
[6]
  inhibition: -4.91% (inactive)
[7]
  response: 2.77% (inactive)
[8]
  binding (% of control): 84.1% (inactive)
[9]
  efflux inhibition (fraction of control): -0.02 (inactive)
[10]
  inhibition: 11% (inactive)
[11]
  differentiation response: -4.09% (inactive)

## O=C(Nc1c(C(=O)O)[nH]c2ccccc12)NC1CCCCC1
[1]
  double positive events: 60.3%
  vesicle binding response: 190% (inactive)
[2]
  inhibition: -17.3% (inactive)
[3]
  superoxide response (% of plate): 102% (inactive)
[4]
  aptamer binding inhibition: 4% (inactive)
[5]
  response: -18.9% (inactive)
[6]
  inhibition: 3.04% (inactive)
[7]
  response: 5.33% (inactive)
[8]
  binding (% of control): 101% (inactive)
[9]
  efflux inhibition (fraction of control): -0.13 (inactive)
[10]
  inhibition: -3% (inactive)
[11]
  differentiation response: -4% (inactive)

## Fc1cc(F)cc(NC(=S)NCCCN2CCOCC2)c1
[1]
  double positive events: 59.3%
  vesicle binding response: 214% (inactive)
[2]
  inhibition: 5.69% (inactive)
[3]
  superoxide response (% of plate): 80.8% (inactive)
[4]
  aptamer binding inhibition: -5% (inactive)
[5]
  response: -24.3% (inactive)
[6]
  inhibition: -3.24% (inactive)
[7]
  response: 4.35% (inactive)
[8]
  binding (% of control): 107% (inactive)
[9]
  efflux inhibition (fraction of control): -0.13 (inactive)
[10]
  inhibition: 2% (inactive)
[11]
  differentiation response: 0.92% (inactive)

## O=c1[nH]cnc2c1ncn2[C@@H]1O[C@H](CO)[C@@H](O)[C@H]1O
[1]
  double positive events: 62%
  vesicle binding response: 140% (inactive)
[2]
  inhibition: -15.6% (inactive)
[3]
  superoxide response (% of plate): 86.8% (inactive)
[4]
  aptamer binding inhibition: 2% (inactive)
[5]
  response: -18% (inactive)
[6]
  inhibition: -10.3% (inactive)
[7]
  response: -0.11% (inactive)
[8]
  binding (% of control): 106% (inactive)
[9]
  efflux inhibition (fraction of control): 0.12 (inactive)
[10]
  inhibition: 5% (inactive)
[11]
  differentiation response: -7.94% (inactive)

## CN1CCN(C2=Nc3cc(Cl)ccc3Nc3ccccc32)CC1
[1]
  double positive events: 61.7%
  vesicle binding response: 222% (inactive)
[2]
  inhibition: 31.2% (inactive)
[3]
  superoxide response (% of plate): 84.7% (inactive)
[4]
  aptamer binding inhibition: -4% (inactive)
[5]
  response: -25% (inactive)
[6]
  inhibition: 9.21% (inactive)
[7]
  response: 6.59% (inactive)
[8]
  binding (% of control): 102% (inactive)
[9]
  efflux inhibition (fraction of control): 0.04 (inactive)
[10]
  inhibition: -2% (inactive)
[11]
  differentiation response: -5.97% (inactive)

## COC1CCCCC1Nc1ccc(C)c(C)c1 (stereo unspecified)
[1]
  double positive events: 59.5%
  vesicle binding response: 262% (inactive)
[2]
  inhibition: -1.79% (inactive)
[3]
  superoxide response (% of plate): 100% (inactive)
[4]
  aptamer binding inhibition: 5% (inactive)
[5]
  response: 6.1% (inactive)
[6]
  inhibition: -5.05% (inactive)
[7]
  response: 0.08% (inactive)
[8]
  binding (% of control): 94.7% (inactive)
[9]
  efflux inhibition (fraction of control): 0.05 (inactive)
[10]
  inhibition: 5% (inactive)
[11]
  differentiation response: -12% (inactive)

## Cn1c2[n+](c3ccc(Cl)cc3c1=O)Cc1ccccc1-2
[1]
  double positive events: 69%
  vesicle binding response: 278% (inactive)
[2]
  inhibition: -13% (inactive)
[3]
  superoxide response (% of plate): 97.2% (inactive)
[4]
  aptamer binding inhibition: 1% (inactive)
[5]
  response: -8.51% (inactive)
[6]
  inhibition: 1.06% (inactive)
[7]
  response: 7.46% (inactive)
[8]
  binding (% of control): 107% (inactive)
[9]
  efflux inhibition (fraction of control): 0.21 (inactive)
[10]
  inhibition: 10% (inactive)
[11]
  differentiation response: 20.6% (inactive)
